Legend:
Assay in all cases: DAPPL (digital affinity profiling via proximity ligation, sequencing); 10 mM Tris-HCl pH 7.5, 50 mM NaCl, 1 mM DTT, 4% glycerol, room temperature, 30 min; GST-TFs on glutathione beads, 16-mer random dsDNA library, 0.1% formaldehyde crosslink after washing; high values mean tight binding
Settings in all cases: protein: recombinant; tags: N-terminal GST; dsDNA, one strand shown
FLI1 = target: T1, FLI1 (Homo sapiens, UniProt Q01543 1-452)
T1 sequence: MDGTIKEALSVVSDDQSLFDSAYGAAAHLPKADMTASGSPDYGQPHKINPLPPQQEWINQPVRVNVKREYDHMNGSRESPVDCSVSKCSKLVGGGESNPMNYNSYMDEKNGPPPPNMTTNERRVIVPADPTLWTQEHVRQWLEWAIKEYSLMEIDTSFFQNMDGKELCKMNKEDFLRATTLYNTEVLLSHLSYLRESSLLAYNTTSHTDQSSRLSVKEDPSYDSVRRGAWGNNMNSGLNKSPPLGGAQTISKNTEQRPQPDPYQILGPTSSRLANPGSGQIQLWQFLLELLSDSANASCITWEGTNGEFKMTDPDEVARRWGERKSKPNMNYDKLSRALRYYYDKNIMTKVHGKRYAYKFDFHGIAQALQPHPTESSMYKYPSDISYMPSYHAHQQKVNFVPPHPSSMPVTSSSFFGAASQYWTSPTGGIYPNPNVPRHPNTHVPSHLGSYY
Summary of the method: (§1)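 The binding signal reported is, for every hexamer, its read frequency for a factor over its read frequency for the tag-only sample. Reads came from pools of yeast-expressed, GST-fused human transcription factors on glutathione beads, barcoded with DNA and mixed with that sample, which were incubated with 200 nmole of a random double-stranded 16-mer DNA library in Tris/NaCl/DTT/glycerol buffer at room temperature for 30 min. After washing, the pools were crosslinked with 0.1% formaldehyde, proximity-ligated with BsaI/T4 ligase for 1 h at 37 °C, PCR-amplified and sequenced on an Illumina NextSeq500.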

ELK1 = target: T2, ELK1 (Homo sapiens, UniProt P19419 1-428)
T2 sequence: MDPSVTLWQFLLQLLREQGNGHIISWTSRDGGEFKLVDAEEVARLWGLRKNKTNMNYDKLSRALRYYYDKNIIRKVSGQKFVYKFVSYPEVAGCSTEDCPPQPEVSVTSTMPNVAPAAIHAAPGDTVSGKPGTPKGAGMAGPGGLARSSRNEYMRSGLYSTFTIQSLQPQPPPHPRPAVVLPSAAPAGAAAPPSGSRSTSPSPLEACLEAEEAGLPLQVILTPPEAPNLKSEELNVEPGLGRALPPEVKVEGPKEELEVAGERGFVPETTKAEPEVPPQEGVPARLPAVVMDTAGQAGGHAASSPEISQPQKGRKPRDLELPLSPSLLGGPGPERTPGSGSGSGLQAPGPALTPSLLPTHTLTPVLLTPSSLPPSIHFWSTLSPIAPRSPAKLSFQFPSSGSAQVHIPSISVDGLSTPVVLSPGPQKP
Summary of the method: as §1

GABPA = target: T3, GABPA (Homo sapiens, UniProt Q06546 1-454)
T3 sequence: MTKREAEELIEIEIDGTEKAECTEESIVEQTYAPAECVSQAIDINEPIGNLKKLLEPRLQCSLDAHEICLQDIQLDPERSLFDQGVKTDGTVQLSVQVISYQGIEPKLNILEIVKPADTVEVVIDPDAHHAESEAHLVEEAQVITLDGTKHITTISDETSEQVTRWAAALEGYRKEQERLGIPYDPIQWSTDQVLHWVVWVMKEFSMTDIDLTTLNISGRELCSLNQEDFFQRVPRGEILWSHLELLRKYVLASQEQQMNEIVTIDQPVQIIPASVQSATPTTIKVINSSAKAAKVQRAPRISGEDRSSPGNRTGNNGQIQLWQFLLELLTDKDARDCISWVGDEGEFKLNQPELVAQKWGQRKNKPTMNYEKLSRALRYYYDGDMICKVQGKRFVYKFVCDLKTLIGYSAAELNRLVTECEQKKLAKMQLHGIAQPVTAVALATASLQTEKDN
Summary of the method: as §1

ERG = target: T4, ERG (Homo sapiens, UniProt P11308 1-479)
T4 sequence: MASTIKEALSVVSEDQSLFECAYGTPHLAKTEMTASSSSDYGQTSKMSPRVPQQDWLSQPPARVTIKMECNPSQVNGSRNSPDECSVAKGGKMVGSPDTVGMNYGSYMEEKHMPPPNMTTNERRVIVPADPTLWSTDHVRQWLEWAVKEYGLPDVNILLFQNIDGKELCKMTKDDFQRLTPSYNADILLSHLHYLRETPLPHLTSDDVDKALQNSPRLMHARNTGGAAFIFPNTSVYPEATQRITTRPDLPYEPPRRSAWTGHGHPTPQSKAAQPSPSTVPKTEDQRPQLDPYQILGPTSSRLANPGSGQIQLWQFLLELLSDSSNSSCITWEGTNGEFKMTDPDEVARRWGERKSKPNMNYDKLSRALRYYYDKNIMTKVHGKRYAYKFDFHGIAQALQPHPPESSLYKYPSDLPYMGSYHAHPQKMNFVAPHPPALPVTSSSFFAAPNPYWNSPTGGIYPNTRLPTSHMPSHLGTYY
Summary of the method: as §1

ELF1 = ELF1 (Homo sapiens, UniProt P32519 1-619)
Sequence of ELF1 (P32519 whole entry): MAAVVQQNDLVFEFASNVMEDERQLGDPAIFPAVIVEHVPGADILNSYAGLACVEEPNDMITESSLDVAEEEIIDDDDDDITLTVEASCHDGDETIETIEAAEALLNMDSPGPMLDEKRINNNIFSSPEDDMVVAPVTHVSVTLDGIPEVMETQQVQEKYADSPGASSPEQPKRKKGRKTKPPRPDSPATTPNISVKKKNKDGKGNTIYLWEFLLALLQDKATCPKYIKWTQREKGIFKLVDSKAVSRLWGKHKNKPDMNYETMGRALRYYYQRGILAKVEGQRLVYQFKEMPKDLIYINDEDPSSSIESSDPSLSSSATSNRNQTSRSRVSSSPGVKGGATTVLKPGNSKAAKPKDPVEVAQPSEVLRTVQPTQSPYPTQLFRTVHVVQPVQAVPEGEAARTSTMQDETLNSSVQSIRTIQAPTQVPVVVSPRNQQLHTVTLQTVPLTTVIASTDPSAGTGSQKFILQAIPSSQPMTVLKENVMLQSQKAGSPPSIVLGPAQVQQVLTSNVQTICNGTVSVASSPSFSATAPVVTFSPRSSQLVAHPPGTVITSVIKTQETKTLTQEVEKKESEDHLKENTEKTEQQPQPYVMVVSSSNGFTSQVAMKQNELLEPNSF
Summary of the method: as §1

EHF = target: T5, EHF (Homo sapiens, UniProt Q9NZC4 1-300)
T5 sequence: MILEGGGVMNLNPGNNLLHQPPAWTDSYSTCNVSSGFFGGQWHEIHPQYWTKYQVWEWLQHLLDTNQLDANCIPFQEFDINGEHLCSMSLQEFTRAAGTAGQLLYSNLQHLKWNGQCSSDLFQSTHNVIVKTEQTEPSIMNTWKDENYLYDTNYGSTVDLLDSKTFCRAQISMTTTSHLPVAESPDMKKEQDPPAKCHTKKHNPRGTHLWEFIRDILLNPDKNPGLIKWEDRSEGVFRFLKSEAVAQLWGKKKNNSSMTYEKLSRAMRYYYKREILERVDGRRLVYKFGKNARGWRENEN
Summary of the method: as §1

SPI1 = SPI1 (Homo sapiens, UniProt P17947 1-270)
Summary of the method: as §1

SPIB = SPIB (Homo sapiens, UniProt Q01892 1-262)
Sequence of SPIB (Q01892 whole entry): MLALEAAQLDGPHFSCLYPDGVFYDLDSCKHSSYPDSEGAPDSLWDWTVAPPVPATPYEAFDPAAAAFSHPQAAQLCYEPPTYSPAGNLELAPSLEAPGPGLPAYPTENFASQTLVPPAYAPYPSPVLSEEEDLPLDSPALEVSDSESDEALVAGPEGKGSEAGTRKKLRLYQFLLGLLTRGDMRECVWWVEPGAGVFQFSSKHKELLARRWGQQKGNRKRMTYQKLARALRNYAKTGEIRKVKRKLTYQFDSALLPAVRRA
Summary of the method: as §1

ELK3 = target: T6, ELK3 (Homo sapiens, UniProt P41970 1-407)
T6 sequence: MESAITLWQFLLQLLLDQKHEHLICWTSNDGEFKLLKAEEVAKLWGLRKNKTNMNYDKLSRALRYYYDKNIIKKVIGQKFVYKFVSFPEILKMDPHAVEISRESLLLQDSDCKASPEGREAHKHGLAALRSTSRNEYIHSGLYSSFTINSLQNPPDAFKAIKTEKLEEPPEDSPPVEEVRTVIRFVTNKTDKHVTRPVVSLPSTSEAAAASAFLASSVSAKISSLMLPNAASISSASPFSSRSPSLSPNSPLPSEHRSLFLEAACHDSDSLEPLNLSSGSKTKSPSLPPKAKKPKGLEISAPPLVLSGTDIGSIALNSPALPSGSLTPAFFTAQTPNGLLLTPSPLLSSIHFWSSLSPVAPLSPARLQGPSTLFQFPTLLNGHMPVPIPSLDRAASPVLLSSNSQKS
Summary of the method: as §1

Sequence | binding signal (FLI1) | binding signal (ELK1) | binding signal (GABPA) | binding signal (ERG) | binding signal (ELF1) | binding signal (EHF) | binding signal (SPI1) | binding signal (SPIB) | binding signal (ELK3)
AATCCC | 1.36 fold enrichment (6-mer frequency, TF over GST control) | 1.36 fold enrichment (6-mer frequency, TF over GST control) | 1.38 fold enrichment (6-mer frequency, TF over GST control) | 1.42 fold enrichment (6-mer frequency, TF over GST control) | 1.35 fold enrichment (6-mer frequency, TF over GST control) | 1.39 fold enrichment (6-mer frequency, TF over GST control) | 1.26 fold enrichment (6-mer frequency, TF over GST control) | 1.32 fold enrichment (6-mer frequency, TF over GST control) | 1.13 fold enrichment (6-mer frequency, TF over GST control)
GCCTTG | 1.34 fold enrichment (6-mer frequency, TF over GST control) | 1.27 fold enrichment (6-mer frequency, TF over GST control) | 1.33 fold enrichment (6-mer frequency, TF over GST control) | 1.26 fold enrichment (6-mer frequency, TF over GST control) | 1.29 fold enrichment (6-mer frequency, TF over GST control) | 1.24 fold enrichment (6-mer frequency, TF over GST control) | 1.25 fold enrichment (6-mer frequency, TF over GST control) | 1.23 fold enrichment (6-mer frequency, TF over GST control) | 1.18 fold enrichment (6-mer frequency, TF over GST control)
AACCTG | 1.19 fold enrichment (6-mer frequency, TF over GST control) | 1.2 fold enrichment (6-mer frequency, TF over GST control) | 1.17 fold enrichment (6-mer frequency, TF over GST control) | 1.09 fold enrichment (6-mer frequency, TF over GST control) | 1.16 fold enrichment (6-mer frequency, TF over GST control) | 1.22 fold enrichment (6-mer frequency, TF over GST control) | 1.27 fold enrichment (6-mer frequency, TF over GST control) | 1.12 fold enrichment (6-mer frequency, TF over GST control) | 1.21 fold enrichment (6-mer frequency, TF over GST control)
TTCGCC | 1.26 fold enrichment (6-mer frequency, TF over GST control) | 1.28 fold enrichment (6-mer frequency, TF over GST control) | 1.2 fold enrichment (6-mer frequency, TF over GST control) | 1.15 fold enrichment (6-mer frequency, TF over GST control) | 1.15 fold enrichment (6-mer frequency, TF over GST control) | 1.11 fold enrichment (6-mer frequency, TF over GST control) | 1.1 fold enrichment (6-mer frequency, TF over GST control) | 1.14 fold enrichment (6-mer frequency, TF over GST control) | 1.08 fold enrichment (6-mer frequency, TF over GST control)
CTATTT | 1.7 fold enrichment (6-mer frequency, TF over GST control) | 1.67 fold enrichment (6-mer frequency, TF over GST control) | 1.74 fold enrichment (6-mer frequency, TF over GST control) | 1.77 fold enrichment (6-mer frequency, TF over GST control) | 1.58 fold enrichment (6-mer frequency, TF over GST control) | 1.85 fold enrichment (6-mer frequency, TF over GST control) | 1.76 fold enrichment (6-mer frequency, TF over GST control) | 1.81 fold enrichment (6-mer frequency, TF over GST control) | 1.85 fold enrichment (6-mer frequency, TF over GST control)
CCTCCT | 1.72 fold enrichment (6-mer frequency, TF over GST control) | 1.45 fold enrichment (6-mer frequency, TF over GST control) | 1.57 fold enrichment (6-mer frequency, TF over GST control) | 1.45 fold enrichment (6-mer frequency, TF over GST control) | 1.5 fold enrichment (6-mer frequency, TF over GST control) | 1.42 fold enrichment (6-mer frequency, TF over GST control) | 1.7 fold enrichment (6-mer frequency, TF over GST control) | 1.61 fold enrichment (6-mer frequency, TF over GST control) | 1.48 fold enrichment (6-mer frequency, TF over GST control)
TTTTAC | 1.45 fold enrichment (6-mer frequency, TF over GST control) | 1.27 fold enrichment (6-mer frequency, TF over GST control) | 1.33 fold enrichment (6-mer frequency, TF over GST control) | 1.3 fold enrichment (6-mer frequency, TF over GST control) | 1.39 fold enrichment (6-mer frequency, TF over GST control) | 1.45 fold enrichment (6-mer frequency, TF over GST control) | 1.37 fold enrichment (6-mer frequency, TF over GST control) | 1.4 fold enrichment (6-mer frequency, TF over GST control) | 1.39 fold enrichment (6-mer frequency, TF over GST control)
TAACCC | 1.31 fold enrichment (6-mer frequency, TF over GST control) | 1.4 fold enrichment (6-mer frequency, TF over GST control) | 1.25 fold enrichment (6-mer frequency, TF over GST control) | 1.23 fold enrichment (6-mer frequency, TF over GST control) | 1.28 fold enrichment (6-mer frequency, TF over GST control) | 1.25 fold enrichment (6-mer frequency, TF over GST control) | 1.18 fold enrichment (6-mer frequency, TF over GST control) | 1.21 fold enrichment (6-mer frequency, TF over GST control) | 1.38 fold enrichment (6-mer frequency, TF over GST control)

Source: publication PMC7862700, “An all-to-all approach to the identification of sequence-specific readers for epigenetic DNA modifications on cytosine”
